FBW7 act = activators of human E3 ligase FBW7 | Q969H0 | AlphaScreen FBW7–phospho-cyclin E peptide binding, activator screen | normalized activity (activation), % at 26.1 µM | actives 0.13% (n = 650,000) | AID 1259310; in the data active = normalized activity above about 1.9%;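 also: purified mutant Fbw7 with reduced substrate affinity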
MITF primary = human MITF inhibition, primary screen; actives 0.91% (n = 650,000); inhibition, % at 2.6 µM; AlphaScreen MITF homodimerization, bead proximity signal; in the data active = inhibition above about 50%;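 also: 0% = vehicle wells with protein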
Target sequence (O75030 whole entry, looked up): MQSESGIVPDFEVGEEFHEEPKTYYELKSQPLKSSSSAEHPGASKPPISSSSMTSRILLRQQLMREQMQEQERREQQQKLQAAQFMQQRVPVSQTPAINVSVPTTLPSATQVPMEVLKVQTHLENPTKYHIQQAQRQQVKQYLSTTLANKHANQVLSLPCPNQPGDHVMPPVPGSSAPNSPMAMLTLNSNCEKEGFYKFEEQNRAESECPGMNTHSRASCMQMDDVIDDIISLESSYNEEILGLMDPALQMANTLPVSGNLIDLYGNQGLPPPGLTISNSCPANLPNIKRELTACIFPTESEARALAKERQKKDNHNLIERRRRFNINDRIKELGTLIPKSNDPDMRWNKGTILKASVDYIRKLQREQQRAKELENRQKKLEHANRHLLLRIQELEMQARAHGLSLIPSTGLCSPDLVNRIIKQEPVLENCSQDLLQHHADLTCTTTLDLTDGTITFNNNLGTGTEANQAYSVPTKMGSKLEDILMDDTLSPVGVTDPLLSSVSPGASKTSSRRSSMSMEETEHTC
TEAD-YAP inh = TEAD-YAP interaction inhibition; HEK-TIYL cells, TEAD-Gal4/YAP UAS-luciferase luminescence; inhibition, % at 9.12 µM; actives 1.4% (n = 640,000); AID 1259422; in the data active = inhibition above about 32%;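 also: 0% = median of test compound wells and 100% = reference inhibitor wells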
GPR151 ag = activates the human receptor GPR151. Q8TDV0. PathHunter beta-arrestin GPR151 cells, luminescence. activation, % at 11.2 µM. actives 1% (n = 650,000). AID 1508602; in the data active = activation above about 4.9%;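 also: 0% = median of compound wells and 100% = cells with positive control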
* = called active by the depositor. In the library only some 3.5% were active in any assay of this set; here they are far more common.

SMILES | FBW7 act | MITF primary | TEAD-YAP inh | GPR151 ag
CCc1c(-c2ccccc2)n(CC(O)c2ccccc2)c2nc3c(c(=O)n(C)c(=O)n3C)n12 (stereo unspecified) | 0 | 10 | 39* | 3
CCOC(=O)c1[nH]c2ccccc2c1NC=O | 1.9* | -4 | 10 | -1
CCOc1ccc(C(=O)NCCCc2ccccc2)cc1 | 0 | -1 | -59 | 0
c1cn(-c2ccc(Nc3nccc(-c4cncc(N5CCOCC5)c4)n3)cc2)cn1 | 0 | 16 | 78* | -1
Cc1ccc(C(=O)NC(=S)Nc2cccc(C(=O)O)c2)cc1 | 0 | 2 | 75* | -6
COc1cc(C2Nc3ccccc3NC3=C2C(=O)CC(c2ccccc2Cl)C3)ccc1O (stereo unspecified) | 0 | 5 | 51* | -1
Fc1ccc(-c2cn3nc4c(nc3n2)CCCC4)cc1 | 0 | 4 | 40* | -10
CCC(C)(C)c1ccc(OCC(=O)Nc2ccc3c(c2)C(=O)NC3=O)cc1 | 0 | 13 | 2 | 0
O=C(Nc1ccccn1)c1ccc(-c2ccccc2)cc1 | 0 | 3 | 75* | -3
O=C(CCl)NC(Cc1ccccc1)c1ccccc1 (stereo unspecified) | 0 | 11 | 58* | 0
O=C(COc1ccc(CO)cc1Br)Nc1ccccc1 | 0 | -7 | 55* | -2
COc1cc(C(=O)Nc2ccc(-c3nc4ccccc4[nH]3)cc2)cc(OC)c1OC | 0 | 8 | 32* | 0
N#CC1=C(N)N(c2sc3c(c2C#N)CCCCC3)C2=C(C(=O)CCC2)C1c1ccc(F)cc1 (stereo unspecified) | 0 | 9 | -12 | 1
Cc1ccc(O)c(NC(=O)c2ccc(N3C(=O)c4ccc([N+](=O)[O-])cc4C3=O)cc2)c1 | 0 | -26 | 55* | 0
N#Cc1cc2cc3c(cc2nc1SCC(=O)NCc1cccs1)OCCO3 | 1 | 7 | 46* | -1
Cc1nnn(C23CC4CC(CC(C(=O)NC(C)c5ccccc5)(C4)C2)C3)n1 (stereo unspecified) | 0 | 11 | 5 | -1
CCOC(=O)c1oc2ccccc2c1NC(=O)c1ccccc1C | 0 | 11 | -2 | 0
COc1ccc2oc3c(=O)[nH]cnc3c2c1 | 0 | 12 | 9 | -3
CC(C)c1ccc(OCC(=O)Nc2ncn[nH]2)c(Br)c1 | 0 | 9 | 63* | -4
CN1CCN(C2=C(Nc3ccc(Cl)cc3)C(=O)c3ccccc3C2=O)CC1 | 0 | -9 | -9 | -1
COc1ccc(C)cc1S(=O)(=O)NC1CCCCC1C (stereo unspecified) | 0 | -5 | -6 | 2
COCCNC(=O)c1ccc2c(=O)n(Cc3ccco3)c(SCc3cc(C(C)=O)ccc3OC)nc2c1 | 0 | -11 | 6 | 1
O=C(Nc1ccc(Oc2ccccc2)cc1)c1ccc(F)c([N+](=O)[O-])c1 | 0 | 11 | 57* | 0
CCn1c(=O)c2ccccc2n2c(SCc3cccnc3)nnc12 | 0 | 35 | 4 | 5
CN(C)c1ccc(/C=C/c2cc(C(C)(C)C)nc(C(C)(C)C)c2)cc1 | 0 | -11 | 3 | 0
SMILES | FBW7 act | MITF primary | TEAD-YAP inh | GPR151 ag
CC1=NN(C(=O)c2ccccc2)C(C)(C)C1 | 0 | -6 | -5 | 0
COc1ccc(S(=O)(=O)Oc2c(C=O)cccc2OC)cc1 | 0 | -7 | 46* | 0
Cc1cc(=O)oc2cc(OCc3ccc(C(=O)OC4CCOC4=O)cc3)ccc12 (stereo unspecified) | 0 | 7 | 0 | -1
CCOC(=O)C1=C(O)/C(=C/c2ccccc2)SC1=Nc1ccccc1 | 0 | 21 | -3 | -1
OC[C@@H]1CCCN1c1ccnc2c(-c3ccc(F)c(Cl)c3)cnn12 | 0 | 17 | 83* | -2
COc1ccc(S(=O)(=O)n2c(SCC(=O)Nc3cc(Cl)c(OC)cc3OC)nc3ccccc32)cc1 | 0 | -7 | 0 | 0
COc1ccc(C)cc1NC(=O)NCCNc1cc(-n2ccnc2C)nc(C)n1 | 0 | -5 | 13 | 0
Cc1cc(C(F)(F)F)c(C#N)c(SCC(=O)Nc2ccc(F)cc2)n1 | 0 | 4 | -12 | 0
Cc1ccc(CS(=O)Cc2ccc(C(=O)O)o2)cc1 (stereo unspecified) | 1 | 6 | 12 | -1
CCCCC(=O)c1ccc(-c2ccccc2)cc1 | 0 | -9 | 1 | 0
COc1ccccc1C1=NOC(C(=O)NCc2cccs2)C1 (stereo unspecified) | 0 | -4 | 41* | 0
COc1ccc2occ(C(=O)COc3ccc(Br)cc3C#N)c2c1 | 1 | -4 | 57* | 0
CCOC(=O)c1sc(NC(=O)CCSCCC(=O)Nc2nc(C)c(C(=O)OCC)s2)nc1C | 0 | -9 | 4 | -1
OCCN1CCN(c2ncc(-c3ccccc3)n3ccnc23)CC1 | 0 | 5 | -56 | 1
COc1cc(C(=O)NCCOc2cc(C)cc(C)c2)cc(OC)c1OC | 1 | 13 | 52* | -1
Cc1ccc(S(=O)(=O)Nc2ccccc2C(=O)Nc2nc3c(Cl)cccc3s2)cc1 | 0 | -9 | 33* | 0
COc1ccc(N(/C=C2\Sc3ccccc3C2=O)C(=O)c2ccco2)cc1 | 0 | 5 | 31 | -5
c1ccc(N2CCN(c3ccnc4c(-c5ccsc5)cnn34)CC2)nc1 | 1 | 6 | 4 | 1
COc1ccc(NC(=O)C(Cc2c[nH]c3ccccc23)NC(=O)c2ccccc2)cc1 (stereo unspecified) | 0 | 5 | 62* | 0
Cn1ncc2cc(Nc3ncc4ccc(-c5cn[nH]c5)cc4n3)ccc21 | 0 | 22 | 71* | 4
CCc1ccc(Nc2c(-c3ccccc3)c(=O)c2=O)cc1 | 0 | 0 | 56* | -1
O=C1c2ccccc2-c2onc3c(N4CCCCC4)cc(Nc4ccccc4)c1c23 | 0 | 40 | 7 | -1
COc1ccc(C2=NN(C(=O)c3ccccc3)C(c3ccc(N(C)C)cc3)C2)cc1OC (stereo unspecified) | 0 | 9 | -3 | 0
c1ccc(OCCNc2nc(N3CCN(Cc4ccc5c(c4)OCO5)CC3)nc3c2ncn3-c2ccccc2)cc1 | 0 | 13 | 1 | -1
COC(=O)c1ccc(C)c(NS(=O)(=O)c2ccc3c(c2)OCCO3)c1 | 0 | 3 | 57* | 1
SMILES | FBW7 act | MITF primary | TEAD-YAP inh | GPR151 ag
COc1cc(C#N)ccc1OCc1ccc(C)cc1 | 0 | 1 | -32 | -1
COCC(C)NC(=O)Cn1c(C(F)(F)F)nc2c(cnn2-c2ccccc2)c1=O (stereo unspecified) | 0 | 11 | 5 | 2
C[C@H](Nc1nc(-c2ccc(F)c(Cl)c2)cnc1N)c1ccccc1 | 1 | 4 | -1 | 3
O=C1C(Cl)=C(Nc2ccccc2O)C(=O)N1c1ccccc1 | 0 | 9 | -28 | 0
O=c1c2cnn(-c3ccccc3)c2nnn1Cc1cccnc1 | 1.9* | 14 | 1 | 0
CC(C)n1cnc2c(Nc3ccc(N4CCOCC4)cc3)nc(Nc3nc4ccccc4n3C)nc21 | 0 | -3 | 33* | 0
CNC(=O)c1c(NC(=O)c2ccccc2)sc2c1CCC(C(C)(C)C)C2 (stereo unspecified) | 0 | 9 | -22 | 0
